Laboratory results as given in ChEMBL document CHEMBL3988442, “University of Dundee, Small-Polar-MMV Screening Library” (2021).

Target: AMP-activated protein kinase, AMPK (Homo sapiens) (UniProt P54646+O43741+P54619+Q9UGJ0+Q9Y478+Q13131+Q9UGI9)
Test: AMP-dependent Kinase enzyme assay. An in vitro enzyme assay that detects ADP turnover that is directly proportional to AMPK activity. This uses naive AMPK that is activated during the assay with MK-8722
Assay type: functional
Parameters: scale not given: direction of the effect not stated beside the values
Settings: 30 µM

Structure (SMILES)	Percent Effect [%]
CCc1cc(N2CCC(NCCc3ccc(C)o3)CC2)nc(C)n1	5.69
Cc1cc(C)n(CCN2CCC(N(C)Cc3noc(C4CC4)n3)C2)n1 (centres undefined)	3.34
CC(C)(CNC(=O)c1ccc(Cl)o1)NC(=O)OC(C)(C)C	-2.97
CC(C)(C)c1ccc(C(=O)C2CCCN(C(=O)CNS(C)(=O)=O)C2)cc1 (centres undefined)	0.896
CN(C)CC1(O)CCCN(C(=O)CCn2cc(Cl)cn2)C1 (centres undefined)	4.94
Cc1cc(C(=O)N2CCNC(=O)CC2)c(C)n1CC(F)(F)F	-2.89
COc1cccc(CN(C)Cc2nc3cc(C)ccc3[nH]2)c1O	5.48
Cc1cc(CNS(=O)(=O)CCCC#N)ccc1N(C)C	-7.86
COCC1CCN(C(=O)c2cc(O)nc(CC(C)C)c2)CC1	-1.75
CNCc1cn(C2CCN(C(=O)NCc3ccco3)CC2)nn1	0.812
CC1CN(C)CCN1C(=O)c1cccn1Cc1cccs1 (centres undefined)	3.93
COc1cc(C(=O)O)cc(I)c1OCC(=O)NCCc1ccccc1	11.9
O=c1ccc(S(=O)(=O)N2CCCC2)cn1CC1CCCCO1 (centres undefined)	6.91
Fc1cccc(OC2CCN(CCn3cc4ccccc4n3)CC2)c1	7.33
CSc1nccc(N2CCC3(CCCN(CCc4ccccc4)C3)C2)n1 (centres undefined)	5.34
Cc1noc(C)c1CCCNC(=O)Nc1cccc([S+](C)[O-])c1 (centres undefined)	4.42
Cc1cc(CN2CCC(C3CCN(Cc4cccnc4)CC3)C2)[nH]n1 (centres undefined)	-8.19
C[S+]([O-])c1cccc(NC(=O)N[C@H](CCO)c2ccccc2)c1 (some centres undefined)	-2.38
Nc1cc(C(=O)N2CCC(Oc3cccc(C(F)(F)F)c3)CC2)ccn1	-4.01
